An excerpt weighted towards active compounds, which were near 2.4% of everything screened.
CHT block – inhibits the human high affinity choline transporter; Q9GZV3; CHT-expressing cells, membrane potential dye, choline response; hits give low values; B-score at 10 µM; 310,000 compounds, 0.86% hits; AID 488975;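 active = B-score over 3 SD under the library average, and starting fluorescence ratio not unusually high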;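 note: choline stimulus applied at its EC90 after an EC20 pre-addition; B-score computed on integrated fluorescence ratio after choline addition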
TMEM16A act – activates or potentiates the mouse TMEM16A chloride channel; Q8BHY3; HEK293 TMEM16A/YFP-H148Q/I152L, iodide quench fluorescence; hits give low values; 340,000 compounds, 0.3% hits; B-score at 10 µM;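 active = fluorescence-ratio B-score plate-corrected deviation score at least 3 library SD below zero, with starting fluorescence score within 5 deviations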;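 note: channel opened by trigger with iodide after compound preincubation; score built on the fluorescence ratio of max minus min over baseline; more negative score means more quench and so TMEM16A activation or potentiation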
ANO1 block – inhibitors of mouse TMEM16A calcium-activated chloride channel | Q8BHY3 | HEK293 TMEM16A/YFP iodide influx fluorescence, ionomycin | normalized B-score (activity score, 25-100; higher = stronger inhibition) at 10 µM | 310,000 compounds, 1.2% hits;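 active = ratio plate-corrected score three or more library SD toward inhibition, starting fluorescence score within five deviations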;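 note: score derived from kinetic fluorescence span divided by baseline fluorescence per well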
CHT allo act – human CHT allosteric activation; Q9GZV3; CHT-expressing cells, membrane potential dye, choline EC20; hits give high values; LV-AA mutant CHT in HEK293 cells; B-score at 10 µM; 310,000 compounds, 0.49% hits; AID 488977;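 active = initial fluorescence not abnormally high and integrated response B-score, plate-corrected, over 3 SD above library mean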
CHT inh conf – confirmation of human choline transporter CHT inhibitors | 2,400 compounds, 70% hits | AID 493221 | CHT activity remaining % of control (hits give low values), % at 10 µM | CHT-expressing cells, choline membrane potential dye; LV-to-AA substituted CHT, HEK293 cells | shares compounds with CHT block;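 active = choline transporter activity left, mean of duplicates at 10 µM, below buffer-only control mean minus 3 SD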;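 note: depolarization triggered by choline at its EC90 following an EC20 pre-addition; 0% = hemicholinium-3 full block and 100% = buffer-only control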
HEK293 CHT ctr – CHT inhibitor counter-screen hit in parental HEK293 cells | membrane potential dye, choline response; active = decrease or increase beyond buffer ±3SD | AID 493222 | 2,400 compounds, 4% hits | membrane potential ratio readout (active if shifted either direction beyond buffer ±3SD; no single direction) at 10 µM | shares compounds with CHT block;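 note: parental cells lack the transporter so any hit is non-specific; ratio is peak minus trough fluorescence over baseline after EC90 choline challenge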
* hit, by the source's call; i = inactive; . = not tested or not shown.

SMILES	CHT block	TMEM16A act	ANO1 block	CHT allo act	CHT inh conf	HEK293 CHT ctr
COc1cc([C@@H]2c3cc4c(cc3[C@@H](O)[C@H]3COC(=O)[C@H]23)OCO4)cc(OC)c1O[Si](C)(C)C(C)(C)C	i	i	i	i	.	.
CC(C)(C)S(=O)(=O)/C(C#N)=N/Nc1ccc(Cl)cc1	-5.5*	i	i	i	47%*	i
COc1ccccc1C(=O)NC(=S)NNC(=O)c1sc2ccccc2c1Cl	-7*	-7.8*	100*	i	58%*	i
COc1ccc(/C(O)=C2/C(=O)C(=O)N(c3ccccn3)C2c2cccc(Cl)c2)cc1 (stereo not given)	-5.3*	i	i	i	59%*	i
C/C(=N\NC(=O)c1ccccc1O)C1C(=O)c2ccccc2C1=O	-5*	i	i	i	31%*	i
CCOc1ccccc1N1CCN(C(=O)C(F)(F)F)CC1	-6.2*	i	i	i	i	i
COc1ccccc1/C=N/NC(=O)c1nnn(-c2nonc2N)c1CSC1=NCCS1	i	i	i	i	.	.
COc1ccccc1-c1nc(C#N)c(N2CCCCCC2)o1	i	i	i	i	.	.
O=C1CC(c2ccco2)CC(O)=C1C=Nc1ccccc1-c1ccccc1 (stereo not given)	-5.6*	i	i	i	i	i
Cc1ccc(-c2csc3ncnc(-n4cnc5ccccc54)c23)cc1	-7.5*	i	i	i	24%*	i
Cc1ccc(CNC(=O)c2ccc3c(=O)[nH]c4c(C(=O)NCC5CCCO5)sc(=S)n4c3c2)cc1 (stereo not given)	i	i	i	i	.	.
Cc1ccc(Oc2ccc(NC(=O)Cn3ccsc3=N)cc2)cc1	-7.9*	i	i	i	16%*	i
CCOc1cc(N2CCOCC2)c(OCC)cc1NC(=O)Cc1ccccc1OC	i	i	i	i	.	.
C[C@@H]1O[C@@H](OC2C(O)C(OCCc3ccc(O)c(O)c3)OC(CO)C2OC(=O)/C=C/c2ccc(O)c(O)c2)[C@H](O)[C@H](O)[C@H]1O (stereo not given in full)	i	.	i	i	.	.
COc1ccc2c(c1)c(C(O)CN1CCC(Cc3ccccc3)CC1)c(C)n2C (stereo not given)	-11*	i	i	i	22%*	i
Cc1[nH]nc(SCC(=O)NC(C)c2ccccc2)c1[N+](=O)[O-] (stereo not given)	i	i	i	i	.	.
CC(C)OP(=O)(OC(C)C)C(Nc1ccc([N+](=O)[O-])cc1)c1cccc([N+](=O)[O-])c1 (stereo not given)	i	i	i	i	.	.
CCCN(CCC)c1nc(N(CCC)CCC)[nH]c(=O)n1	-5.1*	i	i	i	64%*	i
Fc1ccc(-c2nnc(SCc3ncc(-c4ccccc4)o3)n2CC2CCCO2)cc1 (stereo not given)	-5.9*	i	i	i	i	i
O=C(CN1CCN(Cc2ccc(Cl)cc2)CC1)N1CCc2ccccc21	-6.2*	i	i	i	48%*	i
Cc1ccc2nc(N(CCCN(C)C)C(=O)COc3ccc(Cl)cc3)sc2c1	i	i	i	i	.	.
O=C(NNc1nc(Nc2ccccc2)nc(N2CCOCC2)n1)Nc1ccc(Cl)cc1	i	i	i	i	.	.
Cc1ccc(-n2c(C)cc(C(=O)COC(=O)C3=NNC(=O)CC3)c2C)cc1	-6.5*	i	i	i	18%*	-12*
CC(=O)Nc1nc(=S)ss1	i	i	i	i	.	.
Fc1cc(Br)ccc1Nc1nc2ccccc2n2nnnc12	i	i	i	i	.	.
SMILES	CHT block	TMEM16A act	ANO1 block	CHT allo act	CHT inh conf	HEK293 CHT ctr
c1ccc(Cn2ccnc2SCc2nnc(-c3ccccc3)o2)cc1	-6.1*	i	i	i	63%*	i
Cc1c(Br)c(C(F)(F)F)nn1CC(=O)NCc1ccco1	-7.7*	i	i	i	i	i
Clc1cccc(Cl)c1C[n+]1cccc2ccccc21	i	i	i	i	.	.
Cc1ccc(C(=O)NC2CCCCCC2)cc1S(=O)(=O)N1CCOCC1	i	i	i	i	.	.
NC(=O)Cn1c(=O)n(CCCC(=O)NC2CCN(Cc3ccccc3)CC2)c(=O)c2ccccc21	-5.6*	i	i	i	i	i
Oc1ccc(C=Nc2ccccc2-c2nc3ccccc3[nH]2)cc1	i	i	i	i	.	.

Assay outcomes from PubChem BioAssay.
